Active and inactive are the calls of the source. Rule for the calls: active = hit-call score of the fitted dose curve at least 0.9, where 1 is the maximum; inactive = score below 0.9.

This assay can be described thus: ATG_ISRE_CIS: Attagene CIS-FACTORIAL HepG2 Assay for human Interferon Regulatory Factor 1 (IRF1) binding to an Interferon-Stimulated Response Element (ISRE) (AID 2282948). The note with it: HepG2 ISRE cis-reporter (Attagene), mRNA transcription readout; actives raise or lower the signal. The protocol: ATG_CIS is a cell-based, multiplexed-readout assay that uses HepG2, a human liver cell line, with measurements taken at 24 hours after chemical dosing in a 24-well plate.ATG_ISRE_CIS is one of 52 assay component(s) measured or calculated from the ATG_CIS assay. It is designed to make measurements of mRNA induction, a form of inducible reporter, as detected with fluorescence intensity signals by Reverse transcription polymerase chain reaction (RT-PCR) and Capillary electrophoresis technology.Data from the assay component ATG_ISRE_CIS was analyzed into 1 assay endpoint. This assay endpoint, ATG_ISRE_CIS, was analyzed with bidirectional fitting relative to DMSO as the negative control and baseline of activity. Using a type of inducible reporter, measures of mRNA for gain or loss-of-signal activity can be used to understand the reporter gene at the transcription factor-level as they relate to the gene IRF1. Furthermore, this assay endpoint can be referred to as a primary readout, because this assay has produced multiple assay endpoints where this one serves a reporter gene function. To generalize the intended target to other relatable targets, this assay endpoint is annotated to the dna binding intended target family, where the subfamily is interferon regulatory factors.
Human liver HepG2 cells are transiently transfected with multiple reporter transcription units (MRTUs) in 6-well plates using FuGene 6 reagent (Roche; 3 ml FuGene/1 mg DNA). The MRTU constructs are regulated by a cis-regulating element (promoter). […] A major difference between the CIS and TRANS system is that in CIS activities of endogenous TFs are measured, whereas the TRANS assay evaluates changes in activities of exogenous, chimeric NR-Gal4 proteins. […] At the end of 24 hour incubation, total RNA was isolated using TriZol reagent (Invitrogen). The isolated RNA is then reverse-transcribed using oligo(dT) primer and Mo-MLV reverse transcriptase (Invitrogen) with DNAse I (Ambion) treatment for 30 min. The one-tenth of the produced cDNA was amplified by PCR using Taq DNA polymerase (Invitrogen) and two reporter sequence-specific primers. The PCR products were fluorescently labeled by primer extension with 6-arboxyfluorescein (6-FAM) 5'-labeled reporter sequence-specific primer (2 min at 95 C, 20 s at 68 C and 10 min at 72 C) and these products were digested with 5U of HpaI (New England Biolabs) for 2h at 37 C. The fragments were purified using Qiaquick PCR columns (Qiagen), analyzed on an ABI 3130xL genetic analyzer (Applied Biosystems) with peak positions identified by using a set of X-rhodamine (ROX)-labeled MapMarker1000 molecular weight standards (BioVentures). The raw capillary electrophoresis data was processed using Attagraph software (Attagene).
On to `COc1cc(C(C)(C)C)c(O)c(C(C)(C)C)c1`, for which the outcome was inactive. The same measure, in the same setting: next, `Clc1sc(Cl)c(Cl)c1Cl`: “inactive”; `CC(C)(CO)[N+](=O)[O-]`: “inactive”.

Take `c1ccc2[nH]ccc2c1`: the outcome was inactive. On to `CC(=O)OCCOC(C)=O`, for which the call was inactive.

For `CCCCO`, the outcome was inactive. The same measure, in the same setting: next, `CC(C)(C)c1n[nH]c(=S)n(N)c1=O`: “inactive”; `N#Cc1ccccc1`: “inactive”. For `CC1(C)[C@H](C(=O)OCc2cccc(Oc3ccccc3)c2)[C@@H]1C=C(Cl)Cl`, the result was inactive. Take `Cc1ccc(C(=O)O)o1`: the compound was called inactive. Regarding `CC(=O)/C=C/C1=C(C)CCCC1(C)C`, the compound was called inactive. Same read-out and setting: next, `S=C(S)NCCNC(=S)S`: “inactive”; `CC(C)[C@@H]1CC[C@@H](C)CC1=O`: “inactive”. On the same count and under the same terms, the entry for `Nc1cc(N)cc(C(=O)O)c1` is “inactive”; for `C=C(C)[C@@H]1CC[C@@H](C)C[C@@H]1O` it is “inactive”; for `Cc1ccc2n[nH]nc2c1` it is “inactive”. Broadly, the AC50 is the concentration giving half of the maximal activity seen. For `O=Nc1ccc(Nc2ccccc2)cc1`, the AC50 is 25.4 µM (active). Take `C=C(C)C(=O)O`: the call was inactive. Same read-out and setting: the entry for `CN1[C@@H]2CC(OC(=O)[C@H](CO)c3ccccc3)C[C@H]1[C@@H]1O[C@@H]12` (stereo not given in full) is “inactive”. `C#C[C@]1(O)CC[C@H]2[C@@H]3CCC4=Cc5oncc5C[C@]4(C)[C@H]3CC[C@@]21C`: the AC50 is 31.2 µM (active). `CC(C)c1cccc(O)c1`: the call was inactive.

As for `CCCCCCCCCOC(C)=O`, the compound was called inactive.

As to `CCC(=O)/C=C/C1C(C)=CCCC1(C)C` (stereo not given), the call was inactive.

On to `Nc1cc(Cl)c(O)c(Cl)c1`, for which the AC50 was 100 µM (active). On to `OC1C(O)C(O)C(O)C(O)C1O` (stereo not given), for which the compound was called inactive. In the case of `OCCN1CCNCC1`, the result was inactive.

Take `O=P(c1ccccc1)(c1ccccc1)c1ccccc1`: the compound was called inactive. Still for that read-out and setting: next, `CC(=O)O[C@H](CC(=O)[O-])C[N+](C)(C)C`: “inactive”; `C=COCCOCCOCCOC=C`: “inactive”. `CC(C)C1CCC(O)CC1` (stereo not given): the outcome was inactive. Still for that read-out and setting: next, `CCC(=O)OCc1ccccc1`: “inactive”.

For `Cc1ccc(C(=O)c2cc(O)c(O)c([N+](=O)[O-])c2)cc1`, the result was inactive.

In the case of `NC(=O)NC1NC(=O)NC1=O` (stereo not given), the compound was called inactive. Regarding `Cc1ccc(O)c(C(C)(C)C)c1`, the outcome was inactive. Regarding `CC(CN1c2ccccc2Sc2ccccc21)N(C)C` (stereo not given), the compound was called inactive.

Turning to `Cc1ccc2sc3cccc(C)c3c2c1`, the result was inactive.

For `CCO[Si](CCCS)(OCC)OCC`, the compound was classed as inactive. Same read-out and setting: the entry for `Clc1ccc2c(c1)C(N1CCNCC1)=Nc1ccccc1O2` is “inactive”. In the case of `O=C(Nc1ccccc1)c1cc([N+](=O)[O-])ccc1Cl`, the AC50 is 38.3 µM (active). Same read-out and setting: the figure for `CCN(CC)c1ccc2c(-c3ccccc3C(=O)O)c3ccc(=[N+](CC)CC)cc-3oc2c1` is 59.9 µM (active).

Values taken from PubChem BioAssay (EPA / NIEHS).
